Experimental findings from PubChem BioAssay are described below.

Active and inactive are the calls of the source.

Test [1] has as its system PRMT1 (protein arginine N-methyltransferase 1). Briefly: PRMT1 binders on small-molecule microarrays, primary screen, biochemical, small-molecule microarray, 635 nm fluorescence (AID 1088).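 Also: binding of Prmt1 protein to compounds spotted on small-molecule microarray slides.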 Conditions: small-molecule microarray binding, higher = more signal.
Test [2] in a line: yeast growth modulation, basal conditions, primary screen, YJM789 clinical isolate, OD600, 24 h (AID 1089).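 Also: growth of clinical yeast isolate S. cerevisiae YJM 789 seeded 1000 cells per well; test concentration not given here.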 The settings on record: S. cerevisiae YJM789 growth, higher = more signal, called active from +8 up or from −8 down.
A short description of test [3]: fission yeast growth modulation, primary screen, strain 972, OD600, 24 h, no modulator (AID 1090).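 Also: basal condition with compound alone and no growth modifier present; test concentration not given here.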 Conditions: S. pombe 972 growth, higher = more signal, called active from +8 up or from −8 down.
Test [4] can be described thus: S. cerevisiae growth modulation with rapamycin, primary screen, strain BY4716, OD600, 96 h (AID 1091). Also: test concentration not given here. Conditions: higher = more signal, called active from +8 up or from −8 down.
The target of test [5] is Torsin-1A-interacting protein 2 (Homo sapiens) (UniProt Q8NFQ8). In words: LULL1 binders on small-molecule microarray, primary screen, cell lysate, human LULL1 lysate, 635/667 nm fluorescence (AID 1092).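 Also: probe is lysate of COS7 cells overexpressing human LULL1; score merges per-feature 667 nm fluorescence with signal-to-noise.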 The settings on record: hLULL1 lysate binding, 635 nm fluorescence, higher = more signal.
A short description of test [6]: E. coli growth modulation, two-sided OD650, primary screen, E. coli filamentation project, strain DRC41, 24 h (AID 1093).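 Also: MC1000 strain lacking acrAB efflux and sulA so SOS filamentation is blocked; test concentration not given here.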 Conditions: OD650, 24 h, higher = more signal, called active from +8 up or from −8 down.
A short description of test [7]: small-molecule microarray binders of probe aLefty2, primary screen, biochemical, biotinylated probe, 635/667 nm fluorescence (AID 1094).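 Also: score merges spot fluorescence near 667 nm with spot signal-to-noise ratio.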 The settings on record: higher = more signal.
Test [8] relates to Noggin (protein binding on small-molecule microarray). In words: Noggin binders on small-molecule microarray, primary screen, biochemical, 635/667 nm fluorescence (AID 1095).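 Also: score merges 667 nm feature fluorescence with signal to noise over triplicate slides.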 The settings on record: 635 nm fluorescence, higher = more signal.
The target in test [9] is Neurogenic locus notch homolog protein 3 (Homo sapiens) (UniProt Q9UM47). In words: NOTCH3 binders on small-molecule microarray, primary screen, biochemical, 635/667 nm fluorescence (AID 1096). Conditions: NOTCH3 binding, 635 nm fluorescence, higher = more signal.
Test [10] can be described thus: small-molecule microarray binders of probe aEGFR, primary screen, biochemical, biotinylated probe, 635/667 nm fluorescence (AID 1097).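 Also: probe is a biotinylated anti-EGFR antibody binding compounds printed on slides; score combines fluorescence near 667 nm and signal to noise of each spot.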 The settings on record: higher = more signal.
For test [11], the system named is Plasmodium falciparum Sir2 (PF13_0152, Sir2A). In words: pfSir2 binders on small-molecule microarrays, primary screen, biochemical, small-molecule microarray, 635 nm fluorescence (AID 1098).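 Also: score merges spot fluorescence intensity with its signal-to-noise ratio.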 The settings on record: small-molecule microarray binding, fluorescence 635 nm; higher = more signal.
Test [12] in a line: small-molecule microarray binders of probe aDKK1, primary screen, biochemical, biotinylated probe, 635/667 nm fluorescence (AID 1099).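 Also: score merges 667nm spot fluorescence with signal to noise across triplicate slides; reference of the scale not given here.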 Conditions: higher = more signal.
Test [13] can be described thus: small-molecule microarray binders of probe aCHRDL2, primary screen, biochemical, biotinylated probe, 635/667 nm fluorescence (AID 1100). Conditions: higher = more signal.
Test [14] is described as follows: splicing luciferase reporter signal modulators, primary screen, spliceosome inhibition project, cell-based, HEK293, splice +/- reporter (AID 1101).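 Also: HEK293 cells carrying a splicing-competent luciferase reporter gene; test concentration not given here.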 Conditions: luminescence, 24 h, higher = more signal, called active from +8 up or from −8 down. On the technique in general: In a reporter assay the amount or activity of a reporter protein is the signal.
Test [15] deals with Fibroblast growth factor 10 (Homo sapiens) (UniProt O15520). Briefly: FGF10 binders on small-molecule microarrays, primary screen, biochemical, small-molecule microarray, 635 nm fluorescence (AID 1102). Conditions: FGF10 binding, fluorescence 635 nm, higher = more signal.
Test [16] relates to glycogen synthase kinase-3 (GSK3A per assay name; protocol says GSK3B). Briefly: GSK3 binders on small-molecule microarrays, primary screen, biochemical, small-molecule microarray, 635 nm fluorescence, GSK3A (AID 1103). Also: the record names both GSK3A and GSK3B. Conditions: small-molecule microarray binding, fluorescence 635 nm; higher = more signal.
Test [17] deals with Epidermal growth factor receptor (Homo sapiens) (UniProt P00533). In words: EGFR binders on small-molecule microarrays, primary screen, biochemical, small-molecule microarray, 635 nm fluorescence (AID 1104).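 Also: score merges 667 nm emission intensity with spot signal to noise over triplicate slides.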 Conditions: EGFR binding, higher = more signal.
In test [18] the target is Follistatin-related protein 3 (Homo sapiens) (UniProt O95633). In words: FSTL3 binders on small-molecule microarrays, primary screen, biochemical, small-molecule microarray, 635 nm fluorescence (AID 1105).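 Also: score merges emission near 667 nm and signal to noise per printed spot across three slides.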 The settings on record: FSTL3 binding, higher = more signal.
In test [19] the target is Dickkopf-related protein 1 (Homo sapiens) (UniProt O94907). Briefly: DKK1 binders on small-molecule microarrays, primary screen, biochemical, small-molecule microarray, 635 nm fluorescence scan (AID 1106).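 Also: score merges emission near 667 nm with signal to noise over three replicate slides.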 Conditions: DKK1 binding, higher = more signal.
Test [20] relates to Inhibin beta A chain (activin A). Briefly: INHBA (activin A) binders on microarrays, primary screen, biochemical, small-molecule microarray, 635 nm fluorescence scan (AID 1107).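 Also: mouse activin A protein probed at 4.33 µg/mL on printed slides; score merges bound-protein fluorescence near 667 nm with spot signal-to-noise.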 The settings on record: small-molecule microarray binding, higher = more signal.

Torsin-1A-interacting protein 2 (Homo sapiens), sequence (Q8NFQ8 whole entry, looked up): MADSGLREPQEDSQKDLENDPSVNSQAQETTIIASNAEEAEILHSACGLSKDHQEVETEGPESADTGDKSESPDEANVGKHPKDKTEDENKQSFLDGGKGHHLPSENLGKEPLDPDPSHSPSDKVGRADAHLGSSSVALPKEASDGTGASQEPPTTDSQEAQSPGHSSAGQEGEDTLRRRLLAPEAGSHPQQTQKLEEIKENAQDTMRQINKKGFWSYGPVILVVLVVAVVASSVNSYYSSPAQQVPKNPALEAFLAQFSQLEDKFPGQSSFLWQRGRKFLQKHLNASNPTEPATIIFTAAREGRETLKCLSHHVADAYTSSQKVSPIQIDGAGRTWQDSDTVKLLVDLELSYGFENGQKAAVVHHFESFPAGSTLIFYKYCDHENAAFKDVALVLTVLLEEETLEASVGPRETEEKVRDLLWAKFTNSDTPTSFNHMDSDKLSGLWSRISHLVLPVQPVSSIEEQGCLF
Follistatin-related protein 3 (Homo sapiens), sequence (O95633 whole entry, looked up): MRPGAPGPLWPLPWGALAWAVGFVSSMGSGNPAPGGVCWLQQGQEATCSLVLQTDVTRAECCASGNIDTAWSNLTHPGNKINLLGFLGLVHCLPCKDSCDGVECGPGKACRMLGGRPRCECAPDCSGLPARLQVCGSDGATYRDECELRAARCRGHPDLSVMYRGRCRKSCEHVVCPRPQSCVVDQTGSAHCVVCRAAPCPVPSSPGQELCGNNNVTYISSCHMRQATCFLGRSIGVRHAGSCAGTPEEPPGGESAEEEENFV
Neurogenic locus notch homolog protein 3 (Homo sapiens), sequence (Q9UM47 whole entry, looked up): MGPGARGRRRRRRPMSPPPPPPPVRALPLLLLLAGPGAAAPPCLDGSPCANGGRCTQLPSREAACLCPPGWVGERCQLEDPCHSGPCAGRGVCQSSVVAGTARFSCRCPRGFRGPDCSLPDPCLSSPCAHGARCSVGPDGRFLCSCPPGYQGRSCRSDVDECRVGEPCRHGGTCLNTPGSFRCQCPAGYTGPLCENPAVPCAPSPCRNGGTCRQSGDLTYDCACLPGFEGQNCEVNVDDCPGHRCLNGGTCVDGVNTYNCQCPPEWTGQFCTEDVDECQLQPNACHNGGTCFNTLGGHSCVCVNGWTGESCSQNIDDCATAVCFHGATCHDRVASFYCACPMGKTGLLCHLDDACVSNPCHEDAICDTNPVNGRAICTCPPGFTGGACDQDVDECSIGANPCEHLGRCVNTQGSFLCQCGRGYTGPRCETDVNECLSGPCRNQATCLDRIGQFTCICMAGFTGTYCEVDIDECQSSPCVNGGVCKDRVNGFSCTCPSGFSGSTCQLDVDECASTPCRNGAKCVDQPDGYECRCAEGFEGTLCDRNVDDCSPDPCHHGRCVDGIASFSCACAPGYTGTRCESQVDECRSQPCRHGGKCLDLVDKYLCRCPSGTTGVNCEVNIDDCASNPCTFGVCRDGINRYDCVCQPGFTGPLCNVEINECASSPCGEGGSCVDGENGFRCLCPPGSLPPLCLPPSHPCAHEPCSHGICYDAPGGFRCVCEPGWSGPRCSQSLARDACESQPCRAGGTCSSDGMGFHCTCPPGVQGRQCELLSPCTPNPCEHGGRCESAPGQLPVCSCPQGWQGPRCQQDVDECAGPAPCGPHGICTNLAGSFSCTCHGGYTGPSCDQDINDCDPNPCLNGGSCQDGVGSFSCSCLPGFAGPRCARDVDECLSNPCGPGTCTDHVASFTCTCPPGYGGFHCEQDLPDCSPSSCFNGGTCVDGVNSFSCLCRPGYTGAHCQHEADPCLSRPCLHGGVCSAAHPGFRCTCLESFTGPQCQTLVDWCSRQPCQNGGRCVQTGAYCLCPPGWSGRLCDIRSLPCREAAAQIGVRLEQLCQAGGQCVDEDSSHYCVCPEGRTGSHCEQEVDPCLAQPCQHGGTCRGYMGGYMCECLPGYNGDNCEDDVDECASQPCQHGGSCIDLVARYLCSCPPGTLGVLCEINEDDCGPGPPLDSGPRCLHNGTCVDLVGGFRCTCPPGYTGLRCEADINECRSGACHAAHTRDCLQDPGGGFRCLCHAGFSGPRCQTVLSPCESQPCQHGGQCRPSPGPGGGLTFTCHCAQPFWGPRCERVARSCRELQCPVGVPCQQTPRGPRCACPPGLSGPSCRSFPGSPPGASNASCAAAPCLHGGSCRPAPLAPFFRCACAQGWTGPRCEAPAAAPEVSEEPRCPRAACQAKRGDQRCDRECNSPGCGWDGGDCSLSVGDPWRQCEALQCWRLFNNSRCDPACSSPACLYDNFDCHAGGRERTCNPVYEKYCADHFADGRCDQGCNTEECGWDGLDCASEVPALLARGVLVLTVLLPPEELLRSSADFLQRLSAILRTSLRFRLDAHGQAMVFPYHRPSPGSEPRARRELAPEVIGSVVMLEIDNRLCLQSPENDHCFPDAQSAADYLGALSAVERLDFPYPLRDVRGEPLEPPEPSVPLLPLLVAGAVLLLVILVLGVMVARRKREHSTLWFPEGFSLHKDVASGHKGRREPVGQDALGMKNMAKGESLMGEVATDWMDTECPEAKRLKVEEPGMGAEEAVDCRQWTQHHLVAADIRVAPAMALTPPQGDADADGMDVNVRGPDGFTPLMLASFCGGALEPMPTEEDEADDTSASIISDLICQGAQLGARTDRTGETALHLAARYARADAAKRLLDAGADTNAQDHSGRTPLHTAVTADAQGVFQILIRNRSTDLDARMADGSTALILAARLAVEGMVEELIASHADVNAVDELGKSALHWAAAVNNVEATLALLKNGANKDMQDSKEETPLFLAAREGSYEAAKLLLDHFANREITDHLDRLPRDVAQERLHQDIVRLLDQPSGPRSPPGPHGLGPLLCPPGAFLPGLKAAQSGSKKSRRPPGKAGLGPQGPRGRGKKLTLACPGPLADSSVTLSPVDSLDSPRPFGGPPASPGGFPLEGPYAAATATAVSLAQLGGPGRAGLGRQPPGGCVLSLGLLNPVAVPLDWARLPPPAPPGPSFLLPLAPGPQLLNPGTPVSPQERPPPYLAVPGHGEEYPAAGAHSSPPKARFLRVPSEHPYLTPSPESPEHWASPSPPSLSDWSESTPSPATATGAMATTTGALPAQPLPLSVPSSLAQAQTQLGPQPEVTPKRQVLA
Dickkopf-related protein 1 (Homo sapiens), sequence (O94907 whole entry, looked up): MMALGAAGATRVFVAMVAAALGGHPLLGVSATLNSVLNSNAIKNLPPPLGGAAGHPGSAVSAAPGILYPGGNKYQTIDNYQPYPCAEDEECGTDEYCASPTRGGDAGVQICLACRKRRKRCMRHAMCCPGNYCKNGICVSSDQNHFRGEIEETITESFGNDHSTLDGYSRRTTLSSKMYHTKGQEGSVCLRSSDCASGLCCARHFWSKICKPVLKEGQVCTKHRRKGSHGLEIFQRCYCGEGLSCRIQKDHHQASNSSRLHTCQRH
Fibroblast growth factor 10 (Homo sapiens), sequence (O15520 whole entry, looked up): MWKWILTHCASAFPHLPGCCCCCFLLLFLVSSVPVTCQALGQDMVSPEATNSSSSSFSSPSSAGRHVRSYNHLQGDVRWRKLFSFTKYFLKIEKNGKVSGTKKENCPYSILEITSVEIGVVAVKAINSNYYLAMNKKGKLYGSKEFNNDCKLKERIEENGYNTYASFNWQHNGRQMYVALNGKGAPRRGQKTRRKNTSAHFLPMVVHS
Epidermal growth factor receptor (Homo sapiens), sequence (P00533 whole entry, looked up): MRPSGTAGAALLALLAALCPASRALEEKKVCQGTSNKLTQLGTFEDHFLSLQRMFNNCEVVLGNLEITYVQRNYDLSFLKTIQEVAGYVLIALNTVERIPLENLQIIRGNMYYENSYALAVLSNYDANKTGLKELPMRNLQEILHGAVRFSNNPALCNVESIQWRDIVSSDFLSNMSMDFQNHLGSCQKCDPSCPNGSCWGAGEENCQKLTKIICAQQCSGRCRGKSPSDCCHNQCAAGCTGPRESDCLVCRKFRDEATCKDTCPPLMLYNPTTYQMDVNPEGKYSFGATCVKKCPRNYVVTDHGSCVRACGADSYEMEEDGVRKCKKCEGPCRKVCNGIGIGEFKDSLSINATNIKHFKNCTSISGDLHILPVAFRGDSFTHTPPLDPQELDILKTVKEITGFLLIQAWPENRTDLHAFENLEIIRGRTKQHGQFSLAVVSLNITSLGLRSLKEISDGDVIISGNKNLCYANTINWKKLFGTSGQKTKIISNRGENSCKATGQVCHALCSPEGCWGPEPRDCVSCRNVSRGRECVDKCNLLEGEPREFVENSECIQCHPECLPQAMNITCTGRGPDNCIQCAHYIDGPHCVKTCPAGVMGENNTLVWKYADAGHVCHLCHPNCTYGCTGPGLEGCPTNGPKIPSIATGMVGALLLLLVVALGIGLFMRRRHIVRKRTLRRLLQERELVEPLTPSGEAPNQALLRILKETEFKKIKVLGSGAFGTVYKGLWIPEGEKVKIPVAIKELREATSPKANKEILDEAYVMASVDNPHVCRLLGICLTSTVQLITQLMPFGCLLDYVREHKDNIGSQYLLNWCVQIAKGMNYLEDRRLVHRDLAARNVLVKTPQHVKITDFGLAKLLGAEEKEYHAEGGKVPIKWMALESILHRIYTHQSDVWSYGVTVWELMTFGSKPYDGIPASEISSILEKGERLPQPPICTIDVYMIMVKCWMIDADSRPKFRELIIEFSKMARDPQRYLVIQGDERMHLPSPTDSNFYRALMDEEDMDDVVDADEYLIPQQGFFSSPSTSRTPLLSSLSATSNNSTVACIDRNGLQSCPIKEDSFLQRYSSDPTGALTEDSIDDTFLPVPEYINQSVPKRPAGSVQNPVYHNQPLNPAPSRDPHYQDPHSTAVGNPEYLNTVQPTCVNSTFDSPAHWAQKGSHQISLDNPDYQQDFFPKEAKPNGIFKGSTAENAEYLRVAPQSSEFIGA

For the compound `COC(=O)[C@@]1(Cc2ccc(OC)cc2)[C@H]2c3cc(C(=O)N(C)C)n(Cc4ccc(Cl)c(C(F)(F)F)c4)c3C[C@H]2CN1C(=O)c1ccccc1`, the composite z-score is 0.295 in test [1]; 3.06 in test [5]; 0.539 in test [7]; -0.0329 in test [8]; 1.02 in [9]; 0.35 in test [10]. Besides, the composite z-score in test [11] is 0.546; in test [12], 1.45; in [13] it was 1.49; in test [15], 0.523; in [16] it was 0.363; in test [17] it was -0.242. Moreover, the composite z-score in test [18] was 0.83; in test [19] it was -1.12; in [20], 0.986. Besides, the z-score in test [2] was 1.01 (inactive); in test [3], 1.38 (inactive); in test [4] it was 2.98 (inactive); in test [6], -0.397 (inactive); in test [14], 0.524 (inactive).

Turning to `C[N+](C)(C)CCCCCCNC(=O)[C@H]1C[C@H]2C(=O)NCC(=O)N2[C@H]1c1ccc(O)cc1`, the composite z-score was 1.46 in [1]; 2.88 in [5]; -0.413 in [7]; 1.6 in test [8]; 1.05 in [9]; -0.12 in [10]. Besides, the composite z-score in test [11] was 1.51; in [12], -0.34; in test [13], -0.592; in test [15], 1.35; in [16], 0.846; in [17], 0.056. For the same compound, the composite z-score is 1.42 in test [18], 0.687 in test [19] and -0.253 in [20]. The z-score in test [2] is -0.374 (inactive); in test [3] it was 0.332 (inactive); in [4], -0.489 (inactive); in test [6], 0.376 (inactive); in test [14], -0.271 (inactive).

Turning to `CC(C)(C)OC(=O)CC[C@]1(C(=O)NCc2ccccc2)N=C(c2ccc(OCCCO)cc2)O[C@H]1c1ccccc1CN=[N+]=[N-]`, the composite z-score in test [1] came out at 1.54; in test [5] it was 3.46; in test [7], 0.214; in test [8], 1.2; in [9], 1.05; in test [10], 0.134. The composite z-score in test [11] amounted to 1.45; in test [12], 0.242; in [13], 0.545; in [15] it was 1.22; in test [16], 1.36; in test [17], 0.227. Further, the composite z-score in [18] was determined as 1.37; in test [19] it was 0.133; in [20], 0.554. The z-score in test [2] was 0.133 (inactive); in test [3] it was 0.0256 (inactive); in test [4] it was 0.176 (inactive); in test [6] it was 0.868 (inactive); in test [14], 0.22 (inactive).

Consider `C=CCC(OC(C)=O)[C@@H]1[C@@H](N(Cc2ccc(-c3ccccc3)cc2)C(=O)Cc2ccc(F)cc2)c2cc(OCCCO)ccc2N1C(=O)Cc1ccc(OC)cc1` (stereo not given in full), for which the composite z-score was -0.712 in [1]; 0.311 in test [5]; 0.0731 in test [7]; -0.128 in [8]; -0.241 in test [9]; -0.204 in test [10]. The composite z-score in [11] is -0.383; in [12], -0.129; in [13], 0.0545; in test [15], -0.0269; in test [16] it was 0.0082; in test [17], -0.244. In addition, the composite z-score in test [18] is 0.359; in test [19] it was -0.139; in [20], 1.14. Moreover, the z-score was 0.111 (inactive) in [2]; 0.278 (inactive) in test [3]; -0.0946 (inactive) in test [4]; 0.245 (inactive) in test [6]; -0.599 (inactive) in test [14].

Take `CC1=C[C@@]2(CO)C(=O)[C@]3(CO3)[C@@H]1[C@H]1[C@]2(C)C=C(CO)C(=O)[C@]12CO2`: the composite z-score in test [1] is 0.295; in test [5], 0.0091; in test [7], -0.113; in test [8], 0.177; in test [9] it was 0.652; in test [10], -0.276. Also, the composite z-score is 0.451 in test [11]; 0.0159 in [12]; -0.52 in test [13]; 0.302 in test [15]; 0.296 in test [16]; 0.33 in test [17]. Moreover, the composite z-score is 0.951 in [18], 0.241 in test [19] and 0.421 in [20]. Also, the z-score in test [2] is -1.32 (inactive); in test [3], -9.27 (active); in test [4], -0.946 (inactive); in [6] it was 0.179 (inactive); in test [14] it was -0.23 (inactive).
